An excerpt weighted towards active compounds, which were near 5.8% of everything screened.
MCF10A rereplic: A quantitative high throughput screen for small molecules that induce DNA re-replication in MCF 10a normal breast cells; MCF 10A DNA re-replication, Hoechst nuclear intensity, 48 h; Potency, µM (top dose mostly 46.1 µM), for inactives: top-dose activity, positive = re-replication, most hits filed as activators; hit rate 2.9% among 350,000; AID 624296, 2012; further: % of control where 0% means no effect; nearly all actives have a fitted effect of over 50% in size
PINK1 modulator: A Quantitative High throughput Screen to Identify Chemical Modulators of PINK1 Expression. PINK1 immunofluorescence, high-content cytometry, 24 h. Potency, µM (doses to about 76.6 µM), without a hit: top-dose activation (PINK1 increase), actives largely listed as activators. hit rate 0.2% among 410,000. AID 624263, 2012; active means well fitted activation curve with a large enough effect; inconclusive means small, poorly fitted or top-dose-only effect; cell line not stated here; further: % of control where 0% means no effect; nearly all actives have a fitted effect of over 65% in size
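PINK1 protein level read as immunofluorescence by microplate cytometer in a fixed, stained stable cell line after 24 h exposure to five compound concentrations, with CCCP as control.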
SW480 rerep: A quantitative high throughput screen for small molecules that induce DNA re-replication in SW480 colon adenocarcinoma cells | SW480 DNA re-replication, Hoechst DNA content imaging, 48 h | Potency, µM (top dose mostly 46.1 µM), inactives show at the top dose re-replication activation, actives largely listed as activators | hit rate 1.8% among 340,000; further: % of control where 0% means no effect; nearly all actives have a fitted effect of over 55% in size
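Readout is total intensity of Hoechst-stained nuclei, excited at 405 nm and collected at 500-530 nm. Compound treatment lasted 48 hr at 37 C in 5% CO2 before staining.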
KB-3-1 cytotox: qHTS assay for MDR1-selective chemotherapeutics: Primary screen using the parental adenocarcinoma cell KB-3-1; KB-3-1 viability, CellTiter-Glo ATP luminescence, 72 h; Potency, µM (doses to about 46.1 µM), hits mostly cytotoxic; hit rate 1.4% among 400,000; AID 1347075, 2019; further: on the % scale 0 is the no-effect control and ±100 the full control effect; nearly all actives have a fitted effect of over 60% in size
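KB-3-1 parental drug-naive adenocarcinoma cells in DMEM/10% FBS, incubated 72 h at 37 C with pin-transferred compounds across a concentration series. Viability by CellTiter-Glo luminescence; concentration-response curves fitted after normalization.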
KB-V1 cytotox: qHTS assay for MDR1-selective chemotherapeutics: Primary screen using the drug-selected MDR subline cells KB-V1 | KB-V1 MDR cells viability, CellTiter-Glo, 72 h | Potency, µM (titrated, usually from 46.1 µM), hits mostly cytotoxic | hit rate 3.4% among 400,000 | AID 1347076, 2019; further: on the % scale 0 is the no-effect control and ±100 the full control effect; nearly all actives have a fitted effect of over 60% in size
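Compound-treated KB-V1 multidrug-resistant cells, 72 h, 37 degrees C; viability by CellTiter-Glo. Fitted qHTS curves give the values.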
ALOX12 inh: Primary qHTS assay for inhibitors of human arachidonate 12S-lipoxygenase (ALOX12): Round 2; AID 1671190, 2021; purified 12hLO, xylenol orange hydroperoxide absorbance; Potency, µM (highest dose often 108 µM), inactives show at the highest dose activity change, negative = inhibition, actives largely listed as inhibitors; hit rate 1.1% among 580,000; Polyunsaturated fatty acid lipoxygenase ALOX12 (Homo sapiens), P18054; further: on the % scale 0 is the no-effect control and ±100 the full control effect
Target sequence (P18054 whole entry, looked up): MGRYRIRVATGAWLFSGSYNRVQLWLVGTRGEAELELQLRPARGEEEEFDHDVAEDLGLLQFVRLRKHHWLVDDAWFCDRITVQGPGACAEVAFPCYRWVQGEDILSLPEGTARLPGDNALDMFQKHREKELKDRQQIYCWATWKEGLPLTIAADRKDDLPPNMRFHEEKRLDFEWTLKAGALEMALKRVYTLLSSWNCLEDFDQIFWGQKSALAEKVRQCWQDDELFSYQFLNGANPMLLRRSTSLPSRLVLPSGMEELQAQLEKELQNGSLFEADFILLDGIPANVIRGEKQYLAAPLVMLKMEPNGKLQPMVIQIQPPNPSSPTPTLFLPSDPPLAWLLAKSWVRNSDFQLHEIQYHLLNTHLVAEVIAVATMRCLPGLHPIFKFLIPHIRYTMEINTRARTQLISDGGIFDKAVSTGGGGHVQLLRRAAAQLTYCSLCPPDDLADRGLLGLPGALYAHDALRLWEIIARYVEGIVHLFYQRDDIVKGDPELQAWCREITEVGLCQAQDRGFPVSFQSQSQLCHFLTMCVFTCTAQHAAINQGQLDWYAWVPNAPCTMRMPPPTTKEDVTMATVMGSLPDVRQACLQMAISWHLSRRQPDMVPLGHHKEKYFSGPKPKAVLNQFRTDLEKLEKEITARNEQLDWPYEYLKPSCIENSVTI
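Purified human 12hLO (150 nM final) in 25 mM Hepes, 0.01% Triton X-100, pH 7.0 was preincubated 15 min at room temperature with compound. Then 40 uM arachidonic acid was added, 30 min. Hydroperoxide was read by Fe-XO absorbance ratio 573/405 nm.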
Starred values were filed as active, the others as inactive; i = inactive; ? = inconclusive; / = not tested or not shown; [ ] = another dose, or the depositor's remark. Unless noted, the call rests on the fitted dose curve; in most records, active means well fitted curve in the direction sought with a large enough effect; inconclusive means small, poorly fitted or top-dose-only effect, or another doubt; inactive means no such curve, though single readings can be large; an effect the other way counts as inactive or inconclusive. Potency means the concentration at half of the fitted maximal effect.

SMILES | MCF10A rereplic | PINK1 modulator | SW480 rerep | KB-3-1 cytotox | KB-V1 cytotox | ALOX12 inh
O=C(N/N=C/c1cc([N+](=O)[O-])ccc1O)c1ccc(COc2ccc3c(c2)CCC3)o1 | ? | 1% | ? | ? | ? | ?
O=C(N/N=C/c1cc(Cl)ccc1O)c1ccccc1Br | 12% | 0% | 6.5µM* | ? | ? | -28%
CCc1ccc(/C=C(/CC(=O)O)c2nc3ccccc3s2)cc1 | / | / | / | / | / | -6%
CCN(CC)CCN1C(=O)C2C(C(=O)Nc3cccc(SC)c3)C3C=CC2(O3)C1C(=O)NC1CCCC(C)C1C (stereo unspecified) | 12% | 3% | 18µM* | i | ? | 6%
Cc1csc(Sc2ccc([N+](=O)[O-])cc2C(=O)OCC(=O)NC2CCCC(C)C2C)n1 (stereo unspecified) | 18µM* | 8%[38.3 µM] | ? | i | i | -28%
CCCNC(=O)c1cccc(S(=O)(=O)N2CC3(C)CC2CC(C)(C)C3)c1 (stereo unspecified) | 6% | -1% | 1% | i | 2.1µM* | -9%
COc1ccc(OC)c(NC(=O)C2CCN(Cc3cnn(-c4ccccc4)c3-n3cccc3)CC2)c1 | 13% | -2% | ? | i | 8.2µM* | -10%
Cc1cccc(CN2CCCN(S(C)(=O)=O)C(c3ccccc3)CC(=O)NCC2)c1 (stereo unspecified) | / | / | / | / | / | 11%
CCN1CCN(c2cc(C(=O)O)c3cc(NC(=O)C(C)C)ccc3n2)CC1 | / | / | / | / | / | 16µM*
Fc1c(F)c(C(F)(F)F)c(F)c(F)c1N/N=C/c1ccc(Cl)cc1Cl | / | / | / | / | / | 4%
CC(NCCC(c1ccccc1)c1ccccc1)c1ccccc1 (stereo unspecified) | ? | ? | 7.3µM* | i | ? | ?
O=C(CC1CCCN(c2cnn(CC3CC3)c(=O)c2)C1)NCc1ccccc1Cl (stereo unspecified) | / | / | / | / | / | 29%
C/C(Cc1ccccc1)=N\NC(=O)c1ccc(C)cc1 | / | / | / | / | / | 33%
O=C(NCCNCc1c[nH]c2ccccc12)c1ccc(F)cc1 | / | / | / | / | / | 7.9µM*
COc1ccc(NC(=O)C2Cc3c(-c4ccc(NC(C)=O)cc4)ccnc3O2)cn1 (stereo unspecified) | / | 7% | / | 10µM* | ? | ?
Cc1ccc(-c2nn3c(c2C)NC(=O)CC3C(=O)Nc2ccc3c(c2)OCO3)cc1 (stereo unspecified) | / | / | / | / | / | 13%
O=C(O)c1ccc(-c2ccccc2)cc1F | / | / | / | / | / | -7%
NC(=O)COc1cc(OCC(N)=O)c(Cl)cc1Cl | / | / | / | / | / | 5%
CCCc1ccc(-c2cc(C(=O)NCCCn3ccnc3)c3ccccc3n2)cc1 | / | / | / | / | / | -8%
CCCOC(=O)C(C)n1c(-c2ccccc2)nc2ccccc2c1=O (stereo unspecified) | 1% | 8.9µM* | -1% | i | ? | 23%
COc1ccc(C2=NC(c3ccccc3)CO2)cc1 (stereo unspecified) | 3% | / | 6% | / | / | /
c1ccc(CN=C2NN=C(c3ccccc3)CS2)cc1 | 6% | 1% | 1% | ? | i | ?
COc1ccccc1-n1ccnc(SCC(=O)NCc2ccccc2Cl)c1=O | 5% | -1% | 2% | i | 21µM* | -2%
CC1(C)CC(=O)C(N=Nc2c(Cl)cc(Cl)cc2Cl)=C(O)C1 | 1% | 6% | 2% | i | i | 10%
CC(=O)c1c(C)oc2ccc(NS(=O)(=O)c3ccc(C(C)C)cc3)cc12 | / | 5% | / | 21µM* | ? | -13%
SMILES | MCF10A rereplic | PINK1 modulator | SW480 rerep | KB-3-1 cytotox | KB-V1 cytotox | ALOX12 inh
CC1CCN([C@@H]2[C@H](O)[C@H](CO)O[C@@H]2CN(Cc2ccc(F)cc2)Cc2ccc(F)cc2)CC1 | / | / | / | / | / | -7%
S=C(NCCc1ccc(Cl)cc1)NC1CCCC1 | 11% | -1% | -12% | i | i | ?
CCn1c(C(=O)NCCc2ccco2)cc2cc(S(=O)(=O)N(C)C)ccc21 | / | / | / | / | / | -9%
COc1ccc(NC(=O)CN2C(=O)C(C)Oc3ccccc32)c(OC)c1 (stereo unspecified) | 1% | -5%[38.3 µM] | -15% | i | 16µM* | -25%
N#CC1(Cc2ccccc2Cl)c2ccccc2C=CN1C(=O)c1ccccc1 (stereo unspecified) | 11% | 0% | 4% | ? | 21µM* | -10%
CCN=c1scc(-c2ccc(F)cc2)n1/N=C/c1ccccn1 | 13%[9.22 µM] | 0% | -89% | i | ? | 208%
COCCn1c(SCc2cccc([N+](=O)[O-])c2)nc2ccccc2c1=O | 9% | 0% | -7% | i | 12µM* | 0%
CC(C)(C)C1C/C(=C/c2ccccn2)C(=O)/C(=C/c2ccccn2)C1 (stereo unspecified) | ? | -1% | 0.41µM* | ? | ? | /
O=[N+]([O-])c1ccccc1C=NN1CCCCCC1 | 2% | 22% | 3% | i | i | ?
COC(=O)c1cc(=O)n(Cc2ccc(OC)c(OC)c2)c(=Nc2ccc(F)cc2)s1 | ? | 0% | 2% | 21µM* | ? | 0%
COc1cc(OC)c(/C=C/c2cc3c4ccccc4ccc3[n+](C)c2)c(OC)c1 | / | 3% | / | 8.2µM* | i | /
CCCCn1c(CNC(=O)C23CC4CC(CC(C4)C2)C3)nnc1SC(C)CC (stereo unspecified) | ? | 18% | 7% | ? | 21µM* | ?
CC(=O)Oc1ccc(C2=Cc3ccc(OC(C)=O)cc3OC2C)cc1 (stereo unspecified) | 4.1µM* | -3% | ? | ? | ? | -11%
O=C(NCCc1c[nH]c2ccc(F)cc12)C1CCN(c2nc(Cl)nc3nc[nH]c23)CC1 | / | / | / | / | / | 0%
COCc1cc(C[C@@H]2CC[C@H](O)[C@@H](CNCc3ccc(F)cc3)O2)no1 | / | / | / | / | / | 0%[176 µM]
CC(C)(C)C(=O)NCCCC(=O)NCc1ccccc1 | / | / | / | / | / | -30%
CCN(Cc1ccncc1)C(=O)c1cc(=O)c2ccccc2o1 | / | / | / | / | / | 9%
